According to ChEMBL document CHEMBL1157539, “Thousands of chemical starting points for antimalarial lead identification” (Nature, 2010):

Test system: Plasmodium falciparum
Test: GSK_TCMDC: Inhibition of Plasmodium falciparum 3D7 in whole red blood cells, using parasite LDH activity as an index of growth. Test compounds present at 2uM
Format: functional

Row | SMILES | Inhibition [%]
1 | CCC(=O)Nc1ccc(C(O)CN2CCC3(C=Cc4ccccc4O3)CC2)cc1 (stereo not given) | 93
2 | COc1cccc(-c2ccc(NC(=O)C3CCCN(Cc4cccc(OC)c4O)C3)cc2)c1 (stereo not given) | 98
3 | CCC1N=C(N)N=C(N)N1OCc1cccc2ccccc12 (stereo not given) | 93
4 | COc1cc(NC(=O)/C=C/c2cc(F)cc(F)c2F)cc(OCCN2CCC3(CC2)OCCO3)c1.O=C(O)C(=O)O | 98
5 | Cc1ccc(C(NC(=O)c2ccccc2)c2ccc3cccnc3c2O)cc1 (stereo not given) | 92
6 | CCCOC(=O)C1=C(C)NC2=C(C(=O)CC(c3ccc(OC)c(OC)c3)C2)C1c1cccc(O)c1 (stereo not given) | 100
7 | CCOc1cc(C)ccc1C1CCN(CCN2CCC(CNC(=O)c3ccc(-c4ccc(C(F)(F)F)cc4)cc3)CC2)CC1 | 98
8 | O=C(Nc1ccc(-c2cncc(NCCCN3CCCC3)c2)cc1)c1ccccc1 | 94
9 | CC(C)(C)Oc1ccc(NC(=O)c2ccccc2O)cc1 | 86
10 | Cc1ccc(NC(=O)c2ccc3ncccc3c2)cc1OC1CCN(Cc2ccsc2)C1.O=C(O)C(F)(F)F (stereo not given) | 88
11 | CN(C)CCCOc1ccc(CN2CC[C@H](NC(=O)c3ccc(Cl)c(Cl)c3)C2)cc1Cl.O=C(O)C(F)(F)F | 100
12 | NS(=O)(=O)c1ccc(CNC(=O)c2cnc3c(O)cccc3c2Nc2cccc(NC(=O)c3ccc(Cl)c(Cl)c3)c2)cc1.O=C(O)C(F)(F)F | 97
13 | C[C@H](Cc1ccc(S(=O)(=O)c2ccc(C[C@@H](C)NC[C@H](O)c3cccc(Cl)c3)cc2)cc1)NC[C@H](O)c1cccc(Cl)c1.Cl | 99
14 | COc1ccc2c(NN=Cc3cccc(Cl)c3)ccnc2c1 | 100
15 | CCCCCCN1CCC(NCc2cccc(C#N)c2)CC1.O=C(O)C(F)(F)F | 97
16 | O=[N+]([O-])c1ccc(C=NNc2nc3ccccc3[nH]2)cc1 | 100
17 | Cc1nc(C)c(-c2ccc(C(F)(F)F)cc2)c(O)c1Br | 98
18 | CCN(CC)CCN(Cc1ccc(-c2ccc(C(F)(F)F)cc2)cc1)C(=O)Cn1c(CCc2ccc(F)c(F)c2F)nc(=O)c2ccccc21.O=C(O)C(O)C(O)C(=O)O | 97
19 | O=C(Nc1ccc(C(=O)N2CCN(CCN3CCN(c4cccc(C(F)(F)F)c4)CC3)CC2)cc1)c1ccc(C(F)(F)F)cc1 | 95
20 | COc1cccc(-c2cccc(-c3ccc(NC(=O)c4ccc([N+](=O)[O-])o4)cc3)n2)c1 | 97

Row | SMILES | Inhibition [%]
21 | C[C@@H](N)C#Cc1cc2c(Nc3ccc(OCc4cccc(F)c4)c(Cl)c3)ncnc2s1.O=CO | 89
22 | CCCN1CCN(c2cc(NCC)c3c4c(onc24)-c2ccccc2C3=O)CC1 | 96
23 | NC(=O)c1sc(-n2cnc3ccccc32)cc1OCc1ccccc1[N+](=O)[O-] | 99
24 | COc1cc2nc(Nc3ccc4c(cnn4Cc4ccccc4)c3)nc(Nc3ccc4c(cnn4Cc4ccccc4)c3)c2cc1OC | 99
25 | Cc1ccc2c(=NN=Cc3ccc(N(C)C)cc3)cc(C)[nH]c2c1 | 99
26 | Cc1cc(N2CCCC2)nc(Nc2ccc(NC(=O)COc3ccccc3)cc2)n1 | 100
27 | CC(C)CNCc1cccc(-c2cccc(CNC3CCN(Cc4ccccc4)CC3)c2)c1.O=C(O)C(F)(F)F | 100
28 | Cc1cccc2nc(-c3ccc(-c4ccc(CNCCNC(=O)c5ccnn5C)cc4)cc3)[nH]c12.O=C(O)C(F)(F)F | 100
29 | Clc1ccc(Cl)c2[nH]c(CNCCCNc3nc4ccccc4[nH]3)cc12 | 100
30 | CN(C)c1ccc(C=C2SC(=O)N=C2Nc2ccccc2)cc1 | 97
31 | COc1ccc2nccc(NC(=O)N3CCC(NCc4cc5c(F)ccc(F)c5[nH]4)CC3)c2n1.O=C(O)C(=O)O | 99
32 | CCOc1ccccc1CNc1nccc(NCCc2cn(C)c3ccccc23)n1 | 98
33 | Cc1ccc(C)c(Cn2ccc3nc(Cl)nc(Cl)c32)c1 | 95
34 | COc1ccc(-c2ccc(NC(=O)c3cccc(C#N)c3)cc2)cc1CN1CCC(O)CC1.O=C(O)C(F)(F)F | 100
35 | O=C(Nc1cccc(-c2ccc(-c3nc4cc(F)ccc4[nH]3)cc2)c1)Nc1ccc(F)c(F)c1F | 98
36 | COc1ccc(CNc2ccnc(-n3cnc4cc(C)c(C)cc43)n2)cc1Cl.O=C(O)C(F)(F)F | 100
37 | Oc1ccc2[nH]cc(C3CCN(CCCNCc4ccc(-c5ccccc5)cc4)CC3)c2c1 | 100
38 | CCOc1ccccc1C1CCN(CCCCNC(=O)c2ccc(NC(=O)c3ccc(Cl)cc3)cc2)CC1 | 95
39 | CCCc1cc(OC)c(CC2c3cc(O)c(C)cc3CCN2C)cc1OC.Cl (stereo not given) | 99
40 | N#CC(c1cccc(Cl)c1)c1ccc2c(C(F)(F)F)cc(C(F)(F)F)nc2n1 (stereo not given) | 96

Test system: Plasmodium falciparum
Test: GSK_TCMDC: Inhibition of Plasmodium falciparum Dd2 in whole red blood cells, using parasite LDH activity as an index of growth. Test compounds present at 2uM
Format: functional

Row | SMILES | Inhibition [%]
41 | CCC(=O)Nc1ccc(C(O)CN2CCC3(C=Cc4ccccc4O3)CC2)cc1 (stereo not given) | 47
42 | COc1cccc(-c2ccc(NC(=O)C3CCCN(Cc4cccc(OC)c4O)C3)cc2)c1 (stereo not given) | 78
43 | CCC1N=C(N)N=C(N)N1OCc1cccc2ccccc12 (stereo not given) | 1
44 | COc1cc(NC(=O)/C=C/c2cc(F)cc(F)c2F)cc(OCCN2CCC3(CC2)OCCO3)c1.O=C(O)C(=O)O | 26
45 | Cc1ccc(C(NC(=O)c2ccccc2)c2ccc3cccnc3c2O)cc1 (stereo not given) | 72
46 | CCCOC(=O)C1=C(C)NC2=C(C(=O)CC(c3ccc(OC)c(OC)c3)C2)C1c1cccc(O)c1 (stereo not given) | 99
47 | CCOc1cc(C)ccc1C1CCN(CCN2CCC(CNC(=O)c3ccc(-c4ccc(C(F)(F)F)cc4)cc3)CC2)CC1 | 89
48 | O=C(Nc1ccc(-c2cncc(NCCCN3CCCC3)c2)cc1)c1ccccc1 | 49
49 | CC(C)(C)Oc1ccc(NC(=O)c2ccccc2O)cc1 | 67
50 | Cc1ccc(NC(=O)c2ccc3ncccc3c2)cc1OC1CCN(Cc2ccsc2)C1.O=C(O)C(F)(F)F (stereo not given) | 49
51 | CN(C)CCCOc1ccc(CN2CC[C@H](NC(=O)c3ccc(Cl)c(Cl)c3)C2)cc1Cl.O=C(O)C(F)(F)F | 35
52 | NS(=O)(=O)c1ccc(CNC(=O)c2cnc3c(O)cccc3c2Nc2cccc(NC(=O)c3ccc(Cl)c(Cl)c3)c2)cc1.O=C(O)C(F)(F)F | 35
53 | C[C@H](Cc1ccc(S(=O)(=O)c2ccc(C[C@@H](C)NC[C@H](O)c3cccc(Cl)c3)cc2)cc1)NC[C@H](O)c1cccc(Cl)c1.Cl | 98
54 | COc1ccc2c(NN=Cc3cccc(Cl)c3)ccnc2c1 | 94
55 | CCCCCCN1CCC(NCc2cccc(C#N)c2)CC1.O=C(O)C(F)(F)F | 9
56 | O=[N+]([O-])c1ccc(C=NNc2nc3ccccc3[nH]2)cc1 | 98
57 | Cc1nc(C)c(-c2ccc(C(F)(F)F)cc2)c(O)c1Br | 96
58 | CCN(CC)CCN(Cc1ccc(-c2ccc(C(F)(F)F)cc2)cc1)C(=O)Cn1c(CCc2ccc(F)c(F)c2F)nc(=O)c2ccccc21.O=C(O)C(O)C(O)C(=O)O | 66
59 | O=C(Nc1ccc(C(=O)N2CCN(CCN3CCN(c4cccc(C(F)(F)F)c4)CC3)CC2)cc1)c1ccc(C(F)(F)F)cc1 | 28
60 | COc1cccc(-c2cccc(-c3ccc(NC(=O)c4ccc([N+](=O)[O-])o4)cc3)n2)c1 | 94

Row | SMILES | Inhibition [%]
61 | C[C@@H](N)C#Cc1cc2c(Nc3ccc(OCc4cccc(F)c4)c(Cl)c3)ncnc2s1.O=CO | 23
62 | CCCN1CCN(c2cc(NCC)c3c4c(onc24)-c2ccccc2C3=O)CC1 | 11
63 | NC(=O)c1sc(-n2cnc3ccccc32)cc1OCc1ccccc1[N+](=O)[O-] | 46
64 | COc1cc2nc(Nc3ccc4c(cnn4Cc4ccccc4)c3)nc(Nc3ccc4c(cnn4Cc4ccccc4)c3)c2cc1OC | 100
65 | Cc1ccc2c(=NN=Cc3ccc(N(C)C)cc3)cc(C)[nH]c2c1 | 46
66 | Cc1cc(N2CCCC2)nc(Nc2ccc(NC(=O)COc3ccccc3)cc2)n1 | 86
67 | CC(C)CNCc1cccc(-c2cccc(CNC3CCN(Cc4ccccc4)CC3)c2)c1.O=C(O)C(F)(F)F | 99
68 | Cc1cccc2nc(-c3ccc(-c4ccc(CNCCNC(=O)c5ccnn5C)cc4)cc3)[nH]c12.O=C(O)C(F)(F)F | 98
69 | Clc1ccc(Cl)c2[nH]c(CNCCCNc3nc4ccccc4[nH]3)cc12 | 39
70 | CN(C)c1ccc(C=C2SC(=O)N=C2Nc2ccccc2)cc1 | 96
71 | COc1ccc2nccc(NC(=O)N3CCC(NCc4cc5c(F)ccc(F)c5[nH]4)CC3)c2n1.O=C(O)C(=O)O | 40
72 | CCOc1ccccc1CNc1nccc(NCCc2cn(C)c3ccccc23)n1 | 62
73 | Cc1ccc(C)c(Cn2ccc3nc(Cl)nc(Cl)c32)c1 | 68
74 | COc1ccc(-c2ccc(NC(=O)c3cccc(C#N)c3)cc2)cc1CN1CCC(O)CC1.O=C(O)C(F)(F)F | 84
75 | O=C(Nc1cccc(-c2ccc(-c3nc4cc(F)ccc4[nH]3)cc2)c1)Nc1ccc(F)c(F)c1F | 98
76 | COc1ccc(CNc2ccnc(-n3cnc4cc(C)c(C)cc43)n2)cc1Cl.O=C(O)C(F)(F)F | 100
77 | Oc1ccc2[nH]cc(C3CCN(CCCNCc4ccc(-c5ccccc5)cc4)CC3)c2c1 | 0
78 | CCOc1ccccc1C1CCN(CCCCNC(=O)c2ccc(NC(=O)c3ccc(Cl)cc3)cc2)CC1 | 27
79 | CCCc1cc(OC)c(CC2c3cc(O)c(C)cc3CCN2C)cc1OC.Cl (stereo not given) | 89
80 | N#CC(c1cccc(Cl)c1)c1ccc2c(C(F)(F)F)cc(C(F)(F)F)nc2n1 (stereo not given) | 97
